Results: PubChem BioAssay
Active and inactive are the calls of the source.

Experiments:
[1] = system: Plasmodium falciparum Sir2 (PF13_0152, Sir2A); assay: Plasmodium falciparum Sir2A binding compounds – biochemical, small-molecule microarray, 635 nm fluorescence, primary screen (AID 1098); conditions: fluorescence 635 nm, higher = more signal;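 also: score merges spot fluorescence intensity with its signal-to-noise ratio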
[2] = probe aDKK1 binding to arrayed compounds – biochemical, biotinylated probe, 635/667 nm fluorescence, primary screen (AID 1099); conditions: small-molecule microarray, higher = more signal;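 also: score merges 667nm spot fluorescence with signal to noise across triplicate slides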
[3] = probe aCHRDL2 binding to arrayed compounds – biochemical, biotinylated probe, 635/667 nm fluorescence, primary screen (AID 1100); conditions: small-molecule microarray, higher = more signal
[4] = change in splice reporter luminescence, either direction, cell-based, HEK293, spliceosome inhibition project, primary screen (AID 1101); conditions: HEK293 splicing luciferase reporter, 24 h, higher = more signal, called active from +8 up or from −8 down;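 also: HEK293 cells carrying a splicing-competent luciferase reporter gene; test concentration not given here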
[5] = molecular target: Fibroblast growth factor 10 (Homo sapiens) (UniProt O15520); assay: compounds binding fibroblast growth factor 10 – biochemical, small-molecule microarray, 635 nm fluorescence, primary screen (AID 1102); conditions: FGF10 binding, fluorescence 635 nm, higher = more signal
Chain of Fibroblast growth factor 10 (Homo sapiens) (O15520 whole entry, looked up): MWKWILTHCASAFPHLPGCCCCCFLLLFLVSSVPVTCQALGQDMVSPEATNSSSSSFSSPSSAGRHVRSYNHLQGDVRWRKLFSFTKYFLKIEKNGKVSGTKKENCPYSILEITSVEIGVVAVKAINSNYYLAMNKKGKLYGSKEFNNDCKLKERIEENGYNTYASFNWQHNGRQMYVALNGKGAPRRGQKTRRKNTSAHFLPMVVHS

[6] = system: glycogen synthase kinase-3 (GSK3A per assay name; protocol says GSK3B); assay: compounds binding glycogen synthase kinase-3 – biochemical, small-molecule microarray, 635 nm fluorescence, GSK3A, primary screen (AID 1103); conditions: fluorescence 635 nm, higher = more signal; also: the record names both GSK3A and GSK3B
[7] = molecular target: Epidermal growth factor receptor (Homo sapiens) (UniProt P00533); assay: compounds binding epidermal growth factor receptor – biochemical, small-molecule microarray, 635 nm fluorescence, primary screen (AID 1104); conditions: EGFR binding, higher = more signal;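 also: score merges 667 nm emission intensity with spot signal to noise over triplicate slides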
Chain of Epidermal growth factor receptor (Homo sapiens) (P00533 whole entry, looked up): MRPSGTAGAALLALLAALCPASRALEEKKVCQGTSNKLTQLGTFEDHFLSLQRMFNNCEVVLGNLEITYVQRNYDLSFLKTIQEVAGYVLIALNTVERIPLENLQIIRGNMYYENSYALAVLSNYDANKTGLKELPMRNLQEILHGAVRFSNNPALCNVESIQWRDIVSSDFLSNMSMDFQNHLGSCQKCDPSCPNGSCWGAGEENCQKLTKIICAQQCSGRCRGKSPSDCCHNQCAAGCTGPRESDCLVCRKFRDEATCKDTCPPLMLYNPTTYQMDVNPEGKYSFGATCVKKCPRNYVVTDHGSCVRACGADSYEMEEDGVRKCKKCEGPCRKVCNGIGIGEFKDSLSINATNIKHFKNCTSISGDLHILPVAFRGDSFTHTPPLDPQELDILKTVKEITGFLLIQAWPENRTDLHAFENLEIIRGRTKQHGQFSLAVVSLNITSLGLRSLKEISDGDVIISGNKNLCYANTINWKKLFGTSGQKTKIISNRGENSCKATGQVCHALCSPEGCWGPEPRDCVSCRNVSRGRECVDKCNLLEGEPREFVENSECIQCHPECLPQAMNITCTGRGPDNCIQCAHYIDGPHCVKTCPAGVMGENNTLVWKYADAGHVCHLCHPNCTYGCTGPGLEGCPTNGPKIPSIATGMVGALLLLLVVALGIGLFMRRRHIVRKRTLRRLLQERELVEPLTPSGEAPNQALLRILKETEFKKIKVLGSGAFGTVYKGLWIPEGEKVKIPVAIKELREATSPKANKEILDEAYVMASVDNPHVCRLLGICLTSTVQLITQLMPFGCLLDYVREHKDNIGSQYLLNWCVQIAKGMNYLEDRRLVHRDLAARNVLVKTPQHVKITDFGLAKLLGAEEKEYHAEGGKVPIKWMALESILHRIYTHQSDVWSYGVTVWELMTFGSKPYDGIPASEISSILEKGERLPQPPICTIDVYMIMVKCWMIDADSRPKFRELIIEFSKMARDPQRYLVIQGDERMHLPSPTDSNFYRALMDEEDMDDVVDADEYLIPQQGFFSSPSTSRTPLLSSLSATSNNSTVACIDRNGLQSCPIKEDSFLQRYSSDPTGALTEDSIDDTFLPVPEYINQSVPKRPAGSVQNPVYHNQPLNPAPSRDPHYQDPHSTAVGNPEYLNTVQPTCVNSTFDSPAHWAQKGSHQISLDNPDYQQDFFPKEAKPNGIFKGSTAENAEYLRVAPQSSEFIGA

[8] = molecular target: Follistatin-related protein 3 (Homo sapiens) (UniProt O95633); assay: compounds binding follistatin-related protein 3 – biochemical, small-molecule microarray, 635 nm fluorescence, primary screen (AID 1105); conditions: FSTL3 binding, higher = more signal;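 also: score merges emission near 667 nm and signal to noise per printed spot across three slides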
Chain of Follistatin-related protein 3 (Homo sapiens) (O95633 whole entry, looked up): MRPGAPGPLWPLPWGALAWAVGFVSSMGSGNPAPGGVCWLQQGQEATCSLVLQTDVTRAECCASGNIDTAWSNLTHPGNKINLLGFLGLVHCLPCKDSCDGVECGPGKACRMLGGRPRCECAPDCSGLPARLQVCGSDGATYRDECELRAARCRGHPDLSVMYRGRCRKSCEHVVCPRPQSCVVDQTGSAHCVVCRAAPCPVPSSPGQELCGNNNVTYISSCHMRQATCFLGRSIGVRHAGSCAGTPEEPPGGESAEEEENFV

[9] = molecular target: Dickkopf-related protein 1 (Homo sapiens) (UniProt O94907); assay: small molecules binding DKK1 protein – biochemical, small-molecule microarray, 635 nm fluorescence scan, primary screen (AID 1106); conditions: higher = more signal;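 also: score merges emission near 667 nm with signal to noise over three replicate slides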
Chain of Dickkopf-related protein 1 (Homo sapiens) (O94907 whole entry, looked up): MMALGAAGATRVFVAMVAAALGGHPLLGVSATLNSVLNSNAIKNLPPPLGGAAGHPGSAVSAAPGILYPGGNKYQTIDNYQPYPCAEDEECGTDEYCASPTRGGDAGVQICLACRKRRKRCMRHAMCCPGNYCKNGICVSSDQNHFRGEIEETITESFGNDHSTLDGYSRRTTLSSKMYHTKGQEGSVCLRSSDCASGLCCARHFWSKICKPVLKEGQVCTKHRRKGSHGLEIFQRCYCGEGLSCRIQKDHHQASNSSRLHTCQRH

[10] = system: Inhibin beta A chain (activin A); assay: small molecules binding activin A – biochemical, small-molecule microarray, 635 nm fluorescence scan, primary screen (AID 1107); conditions: INHBA, higher = more signal;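 also: mouse activin A protein probed at 4.33 µg/mL on printed slides; score merges bound-protein fluorescence near 667 nm with spot signal-to-noise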
[11] = system: Human papillomavirus type 1a protein E7 (residues 44-93); assay: small molecules binding HPV E7 44-93 – biochemical, small-molecule microarray, residues 44-93, 635 nm fluorescence, primary screen (AID 1108); conditions: fluorescence 635 nm, higher = more signal;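 also: E7 fragment applied at 1 µg/mL in TBST for 1 h at 4 C; score combines spot fluorescence with its signal to noise ratio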
[12] = hepatitis C replication reporter changes, two-sided – Huh7 cells, luciferase reporter, HCV replication inhibitor project, primary screen (AID 1109); conditions: Huh7 HCV replicon luciferase reporter, 48 h; higher = more signal;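 also: huh7 hepatoma cells harbouring a luciferase neomycin HCV replicon reporter; luciferase luminescence as measure of HCV replicon replication; test concentration not given here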
[13] = molecular target: Left-right determination factor 2 (Homo sapiens) (UniProt O00292); assay: small molecules binding LEFTY2 protein – biochemical, small-molecule microarray, 635 nm fluorescence scan, primary screen (AID 1110); conditions: higher = more signal
Chain of Left-right determination factor 2 (Homo sapiens) (O00292 whole entry, looked up): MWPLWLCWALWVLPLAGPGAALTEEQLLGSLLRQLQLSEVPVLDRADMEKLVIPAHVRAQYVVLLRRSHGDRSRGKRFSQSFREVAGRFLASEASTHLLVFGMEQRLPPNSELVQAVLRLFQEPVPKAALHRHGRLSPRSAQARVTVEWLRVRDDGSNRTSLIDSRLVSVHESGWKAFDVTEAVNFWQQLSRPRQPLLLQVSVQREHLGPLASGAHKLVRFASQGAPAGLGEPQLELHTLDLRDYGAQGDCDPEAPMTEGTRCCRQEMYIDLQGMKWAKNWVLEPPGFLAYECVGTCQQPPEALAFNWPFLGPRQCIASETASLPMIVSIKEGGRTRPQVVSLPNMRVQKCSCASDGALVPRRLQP

[14] = molecular target: Calmodulin-1 (Homo sapiens) (UniProt P0DP23); assay: small molecules binding calmodulin-1 with EGTA – biochemical, small-molecule microarray, Cy5-labelled CALM1, profiling panel (AID 1111); conditions: Cy5-CALM1 binding fluorescence, higher = more signal;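 also: labelled calmodulin applied in Tris saline Tween buffer holding calcium plus EGTA and DTT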
[15] = molecular target: Calmodulin-1 (Homo sapiens) (UniProt P0DP23); assay: small molecules binding Ca-loaded calmodulin-1 – biochemical, small-molecule microarray, Cy5-labelled CALM1, plus calcium, artefact control for SMM control-protein annotation, profiling panel (AID 1112); conditions: Cy5-CALM1 binding fluorescence, higher = more signal;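 also: score merges spot fluorescence with signal to noise from triplicate slides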
[16] = probe aWnt5a binding to arrayed compounds – biochemical, biotinylated probe, 635/667 nm fluorescence, primary screen (AID 1113); conditions: small-molecule microarray, higher = more signal;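 also: score merges 667 nm fluorescence intensity with signal-to-noise per printed feature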
[17] = probe aShh binding to arrayed compounds – biochemical, biotinylated probe, 635/667 nm fluorescence, primary screen (AID 1114); conditions: small-molecule microarray, higher = more signal;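 also: probe is biotin-labelled aShh protein from a stem cell growth factor screen; measures binding of labelled protein to compounds printed on the slide; score merges feature fluorescence at 667 nm with signal-to-noise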
[18] = probe aNog binding to arrayed compounds – biochemical, biotinylated probe, 635/667 nm fluorescence, primary screen (AID 1115); conditions: small-molecule microarray, higher = more signal;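 also: probe is biotinylated aNog protein used at 0.15 µg/mL for 1 h at 4 C; z-score combines 667 nm fluorescence of each spot with its signal to noise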
[19] = molecular target: Torsin-1A-interacting protein 1 (Homo sapiens) (UniProt Q5JTV8); assay: compound microarray binding of lysate hLAP1 – cell lysate, small-molecule microarray, COS7 lysate, 635/667 nm fluorescence, primary screen (AID 1116); conditions: 635 nm fluorescence, higher = more signal
Chain of Torsin-1A-interacting protein 1 (Homo sapiens) (Q5JTV8 whole entry, looked up): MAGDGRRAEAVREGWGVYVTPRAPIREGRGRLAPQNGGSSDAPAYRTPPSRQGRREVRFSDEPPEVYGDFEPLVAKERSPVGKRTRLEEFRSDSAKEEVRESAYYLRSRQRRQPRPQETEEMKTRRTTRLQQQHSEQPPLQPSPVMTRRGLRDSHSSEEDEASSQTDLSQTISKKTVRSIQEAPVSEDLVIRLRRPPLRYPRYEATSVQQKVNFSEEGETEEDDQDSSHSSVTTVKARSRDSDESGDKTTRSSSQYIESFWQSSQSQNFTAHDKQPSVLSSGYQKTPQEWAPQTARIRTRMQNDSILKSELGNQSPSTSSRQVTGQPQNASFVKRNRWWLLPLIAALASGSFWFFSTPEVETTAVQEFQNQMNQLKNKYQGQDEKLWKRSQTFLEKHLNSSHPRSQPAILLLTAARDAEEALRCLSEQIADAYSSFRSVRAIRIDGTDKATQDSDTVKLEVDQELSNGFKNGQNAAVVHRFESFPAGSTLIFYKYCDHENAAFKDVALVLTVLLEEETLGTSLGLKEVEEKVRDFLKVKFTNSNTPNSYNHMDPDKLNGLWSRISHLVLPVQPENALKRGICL

[20] = molecular target: Alpha-bungarotoxin (Bungarus multicinctus) (UniProt P60615); assay: compounds binding labelled alpha-BTX control protein – biochemical, small-molecule microarray, Alexa647 label, 635/667 nm fluorescence, artefact control for SMM control protein annotation, profiling panel (AID 1117); conditions: alpha-BTX-A647 binding fluorescence, higher = more signal
Chain of Alpha-bungarotoxin (Bungarus multicinctus) (P60615 whole entry, looked up): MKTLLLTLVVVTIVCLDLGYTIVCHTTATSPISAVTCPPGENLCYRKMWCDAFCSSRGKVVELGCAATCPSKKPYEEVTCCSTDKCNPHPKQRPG

SMILES | composite z-score [1] | composite z-score [2] | composite z-score [3] | z-score [4] | composite z-score [5] | composite z-score [6] | composite z-score [7] | composite z-score [8] | composite z-score [9] | composite z-score [10] | composite z-score [11] | z-score [12] | composite z-score [13] | composite z-score [14] | composite z-score [15] | composite z-score [16] | composite z-score [17] | composite z-score [18] | composite z-score [19] | composite z-score [20]
COC(=O)C(CC#Cc1ccc2c(c1)[C@]1(C(=O)N2)[C@H](C(=O)N2CCN(c3ncccn3)CC2)[C@H]2C(=O)O[C@H](c3ccccc3)[C@H](c3ccccc3)N2[C@@H]1c1ccc(OCCO)cc1)C(=O)OC | 1.22 | 0.0224 | -0.0434 | -0.152 (inactive) | 1.17 | 0.994 | 0.68 | 1.39 | 0.612 | 0.0693 | 1.45 | -1.7 | 0.839 | 0.918 | 0.245 | -0.0792 | -0.144 | 0.0574 | 0.624 | 2.21
Cc1ccc(S[C@]2(C(=O)NCCCN(C)C)CC(=O)N(C3CCCCC3)[C@@H]2c2ccc(CO)cc2)cc1 | -0.0346 | 0.348 | 0.893 | 0.104 (inactive) | -0.89 | -0.464 | -0.674 | -0.811 | -0.774 | 0.83 | -0.246 | -2.51 | -0.992 | -0.596 | -0.677 | -0.129 | -0.0035 | -0.255 | -0.549 | -0.123
COC(=O)CCCCCCC(=O)Nc1ccc(NC(=O)CCCC[P+](c2ccccc2)(c2ccccc2)c2ccccc2)cc1 | 0.5 | -0.238 | -0.842 | -0.186 (inactive) | 1.38 | 0.686 | 0.758 | 0.955 | 1.16 | 0.59 | -0.0924 | 0.319 | 0.749 | -0.0302 | -0.516 | -0.0751 | -0.147 | -0.209 | 0.533 | -0.573
O=C1O[C@@H](c2ccccc2)[C@@H](c2ccccc2)N2[C@@H](c3ccc(O)cc3)[C@]3(C(=O)Nc4ccc(C#CC5(O)CCCCCC5)cc43)[C@@H](C(=O)NC[C@H](O)c3ccccc3)[C@H]12 | 1.29 | -0.171 | 0.467 | -0.55 (inactive) | -0.174 | 0.791 | -0.568 | -0.442 | -0.505 | -0.357 | 1.39 | -0.737 | -0.817 | 0.122 | 0.208 | -0.0276 | -0.138 | 0.0841 | 1.15 | 0.203
O=C1O[C@H](c2ccccc2)[C@H](c2ccccc2)N2[C@H]1[C@@H](C(=O)NC[C@H](O)c1ccccc1)[C@]1(C(=O)Nc3ccc(C#CCCO)cc31)[C@H]2c1ccc(OCCO)cc1 | 1.58 | 0.222 | 0.0751 | 0.613 (inactive) | 0.575 | 0.739 | 0.037 | 0.701 | 0.264 | 0.503 | 1.1 | -1.32 | -0.312 | 1.1 | 0.547 | -0.0758 | 0.241 | 0.509 | 0.213 | 1.16
CC(C)[Si](C#C[Si](C(C)C)(C(C)C)C(C)C)(O[C@H](C)c1cn([C@H](CO)Cc2ccccc2)nn1)C(C)C | 0.107 | -0.229 | -0.316 | -0.0126 (inactive) | 0.0848 | 0.229 | 0.0255 | -0.0447 | 0.377 | 0.201 | 0.534 | -0.677 | 0.182 | -0.0641 | -0.393 | -0.0924 | -0.0977 | -0.122 | 0.227 | -0.0846
CO[C@H]1O[C@H](CO)[C@@H](OC(=O)Nc2ccccc2-c2ccccc2)[C@H](OC(=O)Nc2ccc3c(c2)OCO3)[C@H]1OC(=O)Nc1ccc2c(c1)OCO2 | 1.38 | 0.244 | 0.485 | -1.2 (inactive) | 1.24 | 1.32 | 0.17 | 1.43 | 0.298 | 0.752 | 1.29 | 1.54 | 0.395 | 0.58 | -0.187 | -0.0194 | 0.398 | 1.19 | 1.76 | 1.25
COc1cc(CO)cc(I)c1O[C@H]1C=C(C(=O)NCCO)C[C@@H](NCc2ccc(F)cc2)[C@@H]1O | 0.935 | -0.197 | -0.162 | -1.05 (inactive) | 1.43 | 0.191 | -0.0831 | 0.991 | 0.978 | -0.144 | -1.08 | -4.07 | 0.275 | 0.433 | -0.918 | -0.202 | 0.0684 | -0.506 | 0.0217 | 0.2
CCOC(=O)C[C@H]1[C@H](OC(=O)c2ccc(C(=O)c3ccccc3)cc2)[C@@H](NC(=O)Cc2ccc(OC)cc2)c2cc(OCCCO)ccc2N1C(=O)c1ccccc1 | -0.186 | 0.0467 | 0.521 | -0.449 (inactive) | 0.281 | -0.0732 | 0.12 | -0.0059 | 0.0251 | 0.643 | 0.41 | -1.15 | 0.117 | 0.0574 | 0.425 | 0.112 | -0.237 | 0.0775 | 0.516 | 0.168
O=C1C=C(c2ccccc2)C(=O)c2ccc([C@H]3Oc4ccccc4S(=O)(=O)N4CCC[C@@H]34)cc21 | -0.186 | -0.39 | -0.6 | 0.781 (inactive) | -0.101 | -0.191 | 0.496 | -0.266 | 0.714 | 1.04 | -1.08 | -4.28 | -0.272 | -0.623 | -0.351 | -0.172 | -0.117 | -0.23 | -0.239 | -0.0257
COC(=O)[C@H](Cc1ccccc1)N1CC(/C=C/C2CC2)=C[C@H]1[C@H](O)Cc1ccccc1 | 0.728 | -0.0559 | -0.165 | 20.9 (active) | 0.697 | 0.368 | 0.237 | 0.702 | 0.734 | 0.597 | 0.484 | -4.03 | 0.396 | 0.405 | -0.647 | -0.0944 | -0.0693 | 0.287 | 0.425 | 1.2
NC(N)=NCCCn1cc(CNC(=O)[C@@H](N)Cc2ccccc2)nn1 | 1.23 | 0.174 | 0.34 | 0.292 (inactive) | 0.697 | 0.0853 | -0.38 | 1.36 | 0.0571 | 0.9 | -0.15 | -0.332 | 0.566 | -0.806 | -0.458 | -0.128 | -0.0146 | 0.0472 | 0.984 | 0.0071
CC(C)C[C@@H]1NC(=O)[C@@H]2C[C@H](C(=O)NCCCCN(C)C)[C@H](c3cccc(OCCO)c3)N2C1=O | 1.66 | -0.224 | 0.0176 | -0.464 (inactive) | -0.272 | -1.24 | -0.0053 | -0.135 | 0.212 | 0.266 | 0.314 | -0.138 | -0.113 | 0.0053 | -0.0276 | -0.221 | -0.138 | -0.313 | -0.249 | -0.555
O=C1O[C@H](c2ccccc2)[C@H](c2ccccc2)N2[C@H]1[C@@H](C(=O)O)[C@]1(C(=O)Nc3ccc(C#CC4=CCCCC4)cc31)[C@H]2c1ccc(O)cc1 | 1.37 | -0.0007 | 0.0645 | -0.824 (inactive) | 1.06 | 0.908 | 0.23 | 0.844 | 1.11 | 0.855 | 1.33 | -0.955 | 0.658 | -0.461 | -0.283 | -0.0792 | 0.0284 | -0.213 | 0.499 | -0.188
COCCCNC(=O)[C@@]1(Sc2ccc(C)cc2)CC(=O)N(C2CCCCC2)[C@@H]1c1ccc(CO)cc1 | 0.0677 | 0.196 | 0.899 | -0.397 (inactive) | 0.229 | -0.823 | -0.687 | -1.1 | -1.65 | 0.446 | 0.104 | -1.19 | -0.942 | -0.206 | 0.0573 | -0.0799 | -0.0643 | 0.684 | 0.447 | -0.255
